Results as given in PubChem BioAssay AID1159580 (chemical genetic matrix, 2015).
About 2,000 (36%) of roughly 5,500 compounds were called active. Another 18% or so got no clear call; they are omitted. Cut-off read from the data, not from the text of the source: active = normalized growth mostly below about 0.91 (no sharp cut-off); inconclusive = no clear call, values can overlap the other calls; inactive = mostly above about 0.92. This is one part of the list.

Experiment: chemical genetic growth profiling, strain panel (AID 1159580);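 note: tested at 20 µM; growth read once vehicle control cultures reached saturation at 30 °C; 1 = growth at the plate median or of vehicle wells; lower values mean less growth of the strain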
Details: growth OD

Measured: normalized growth

NC[C@H](O)c1ccc(O)c(O)c1
active: S. cerevisiae deletion strains, locus YMR058W, strain fet3, hits give low values 0.841
inactive: S. cerevisiae deletion strains, locus YJR066W, strain TOR1, hits give low values 0.934 | S. cerevisiae deletion strains, locus YJR075W, strain HOC1, hits give low values 1.02 | S. cerevisiae deletion strains, locus YKL009W, strain mrt4, hits give low values 1 | S. cerevisiae deletion strains, locus YKL068W, hits give low values 1.01 | S. cerevisiae deletion strains, locus YKL085W, strain MDH1 (second series), hits give low values 1.01 | S. cerevisiae deletion strains, locus YKL085W, strain MDH1, hits give low values 1.01 | S. cerevisiae deletion strains, locus YKL160W, strain elf1, hits give low values 1.02 | S. cerevisiae deletion strains, locus YKL190W, strain CNB1, hits give low values 1.01 | S. cerevisiae deletion strains, locus YKR001C, strain vps1, hits give low values 0.999 | S. cerevisiae deletion strains, locus YKR026C, strain gcn3, hits give low values 1 | S. cerevisiae deletion strains, locus YKR091W, strain srl3, hits give low values 1.01 | S. cerevisiae deletion strains, locus YLL001W, strain dnm1, hits give low values 1.02 | S. cerevisiae deletion strains, locus YLL026W, hits give low values 1.02 | S. cerevisiae deletion strains, locus YLL041C, strain sdh2, hits give low values 1 | S. cerevisiae deletion strains, locus YLR027C, strain aat2, hits give low values 1.01 | S. cerevisiae deletion strains, locus YLR039C, strain RIC1, hits give low values 1 | S. cerevisiae deletion strains, locus YLR058C, strain SHM2, hits give low values 1.01 | S. cerevisiae deletion strains, locus YLR102C, strain apc9, hits give low values 1.02 | S. cerevisiae deletion strains, locus YLR113W, strain HOG1, hits give low values 0.97 | S. cerevisiae deletion strains, locus YLR221C, strain rsa3, hits give low values 1.01 | S. cerevisiae deletion strains, locus YLR258W, strain gsy2, hits give low values 1.01 | S. cerevisiae deletion strains, locus YLR262C, strain YPT6 (second series), hits give low values 1.02 | S. cerevisiae deletion strains, locus YLR262C, strain YPT6, hits give low values 1.04 | S. cerevisiae deletion strains, locus YLR268W, strain sec22, hits give low values 1.04 | S. cerevisiae deletion strains, locus YLR320W, strain mms22, hits give low values 1.04 | S. cerevisiae deletion strains, locus YLR330W, strain CHS5, hits give low values 1.01 | S. cerevisiae deletion strains, locus YLR342W, strain FKS1 (second series), hits give low values 1.01 | S. cerevisiae deletion strains, locus YLR342W, strain FKS1, hits give low values 1.01 | S. cerevisiae deletion strains, locus YLR357W, strain rsc2, hits give low values 0.938 | S. cerevisiae deletion strains, locus YLR370C, strain arc18, hits give low values 1.01 | S. cerevisiae deletion strains, locus YLR371W, strain rom2, hits give low values 1.03 | S. cerevisiae deletion strains, locus YLR384C, strain iki3, hits give low values 1 | S. cerevisiae deletion strains, locus YLR418C, strain cdc73, hits give low values 1 | S. cerevisiae deletion strains, locus YML016C, strain PPZ1, hits give low values 1 | S. cerevisiae deletion strains, locus YML032C, strain rad52, hits give low values 1.02 | S. cerevisiae deletion strains, locus YML120C, strain ndi1, hits give low values 1 | S. cerevisiae deletion strains, locus YML124C, strain tub3, hits give low values 1.01 | S. cerevisiae deletion strains, locus YMR078C, strain ctf18, hits give low values 1.02 | S. cerevisiae deletion strains, locus YMR125W, strain sto1, hits give low values 0.952 | S. cerevisiae deletion strains, locus YMR129W, hits give low values 0.993 | S. cerevisiae deletion strains, locus YMR205C, strain PFK2, hits give low values 1.06 | S. cerevisiae deletion strains, locus YMR223W, strain ubp8, hits give low values 0.99 | S. cerevisiae deletion strains, locus YMR231W, strain pep5, hits give low values 0.995 | S. cerevisiae deletion strains, locus YMR263W, strain SAP30, hits give low values 1.01 | S. cerevisiae deletion strains, locus YMR307W, strain GAS1, hits give low values 0.979 | S. cerevisiae deletion strains, locus YNL067W, strain RPL9B, hits give low values 1.01 | S. cerevisiae deletion strains, locus YNL071W, strain lat1, hits give low values 0.997 | S. cerevisiae deletion strains, locus YNL183C, strain NPR1, hits give low values 0.948 | S. cerevisiae deletion strains, locus YNL209W, strain ssb2, hits give low values 0.999 | S. cerevisiae deletion strains, locus YNL233W, strain BNI4, hits give low values 1.01 | S. cerevisiae deletion strains, locus YNL248C, strain rpa49, hits give low values 0.978 | S. cerevisiae deletion strains, locus YNL250W, strain rad50, hits give low values 1.01 | S. cerevisiae deletion strains, locus YNL271C, strain bni1, hits give low values 1.01 | S. cerevisiae deletion strains, locus YNL298W, strain CLA4, hits give low values 1 | S. cerevisiae deletion strains, locus YNL307C, strain MCK1, hits give low values 1.02 | S. cerevisiae deletion strains, locus YNL322C, strain KRE1 (second series), hits give low values 1.01 | S. cerevisiae deletion strains, locus YNR049C, strain mso1, hits give low values 1.01 | S. cerevisiae deletion strains, locus YNR052C, strain pop2, hits give low values 1.01 | S. cerevisiae deletion strains, locus YOL006C, strain TOP1, hits give low values 0.941 | S. cerevisiae deletion strains, locus YOL012C, strain htz1 1.04 | S. cerevisiae deletion strains, locus YOL147C, strain pex11, hits give low values 1.01 | S. cerevisiae deletion strains, locus YOR001W, strain rrp6, hits give low values 0.969 | S. cerevisiae deletion strains, locus YOR061W, strain CKA2, hits give low values 1.01 | S. cerevisiae deletion strains, locus YOR069W, strain VPS5, hits give low values 1.01 | S. cerevisiae deletion strains, locus YOR070C, strain gyp1, hits give low values 1 | S. cerevisiae deletion strains, locus YOR080W, strain dia2, hits give low values 1.01 | S. cerevisiae deletion strains, locus YOR083W, strain WHI5, hits give low values 1.05 | S. cerevisiae deletion strains, locus YOR106W, strain vam3, hits give low values 1.04 | S. cerevisiae deletion strains, locus YOR136W, strain idh2, hits give low values 1.02 | S. cerevisiae deletion strains, locus YOR144C, strain elg1, hits give low values 1.01 | S. cerevisiae deletion strains, locus YOR184W, strain ser1, hits give low values 1.06 | S. cerevisiae deletion strains, locus YOR231W, strain MKK1, hits give low values 1 | S. cerevisiae deletion strains, locus YOR265W, strain rbl2, hits give low values 1.01 | S. cerevisiae deletion strains, locus YOR270C, strain vph1, hits give low values 0.944 | S. cerevisiae deletion strains, locus YOR290C, strain snf2, hits give low values 1.01 | S. cerevisiae deletion strains, locus YOR316C, strain cot1, hits give low values 1.01 | S. cerevisiae deletion strains, locus YPL051W, strain arl3, hits give low values 0.99 | S. cerevisiae deletion strains, locus YPL078C, strain atp4, hits give low values 1.01 | S. cerevisiae deletion strains, locus YPL106C, strain sse1, hits give low values 1 | S. cerevisiae deletion strains, locus YPL240C, strain hsp82, hits give low values 0.994 | S. cerevisiae deletion strains, locus YPL241C, strain CIN2, hits give low values 1.01 | S. cerevisiae deletion strains, locus YPL256C, strain CLN2, hits give low values 0.961 | S. cerevisiae deletion strains, locus YPR119W, strain clb2, hits give low values 1.02 | S. cerevisiae deletion strains, locus YPR141C, strain kar3, hits give low values 1.01 | S. cerevisiae deletion strains, locus YPR163C, strain tif3, hits give low values 1.01 | S. cerevisiae deletion strains, locus YPR167C, strain met16, hits give low values 1.02 | S. cerevisiae deletion strains, strain wtn01, hits give low values 1.02 | S. cerevisiae strains, strain wild type, hits give low values 1.01
